This is an account of results in PubChem BioAssay (NCATS).

Results filed as inconclusive are left out. Unmarked numbers belong to inactive results. Calls of active or inactive are those of the source. Calls come from the whole dose curve; as a rule, active = well fitted inhibition curve with a large enough effect; inconclusive = small, poorly fitted or top-dose-only effect; inactive = flat fitted curve, though single readings scatter.
% is set by controls: 0 for no effect and ±100 for the full control effect; potency is the fitted concentration of half-maximal effect.

The subject of this experiment is HaCat. As to the kind of experiment: Cytotoxic Profiling of Annotated Libraries Using Quantitative High-Throughput Screening (AID 1296008). Note: nearly all actives have a fitted effect of over 60% in size. The settings on record: Five cell lines viability, CellTiter-Glo ATP luminescence, 48-72 h; max response: hits give low values. The procedure, abridged: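 Cells exposed to compounds for 48 or 72 hr at 37 degrees Celsius. Viability read as ATP-coupled luminescence with CellTiter-Glo after 10 min at room temperature.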
Background: ATP-based viability assays read luminescence as a measure of living cells.
With `CC1OC(OC2CCC3(C)C(CCC4(C)C3CC=C3C5CC(C)(C)CCC5(C(=O)OC5OC(CO)C(O)C(O)C5O)CCC34C(=O)O)C2(C)C)C(O)C(O)C1O` (stereo not given), the max response was -11.4%.
Turning to `COC1C(=O)CCC2(CO2)C1(O)C1(C)OC1CC=C(C)C` (stereo not given), the max response is -2.7%.
Take `CC(C)(C)NCCCNC(=O)c1cccc(Br)c1`: the max response is 4.1%.
Turning to `CC(=O)/C=C/[C@H]1[C@](C)(O)[C@@H](O)[C@H](OC(C)=O)C2C(C)(C)CCC[C@@]21C` (stereo not given in full), the max response is -21.7%.
Turning to `C=C1C(OC(C)=O)CCC2(C)CC3(OC)OC(=O)C(C)=C3CC12` (stereo not given), the max response is -0.749%.
Take `Cc1cc(OCc2nnc(SC3CCCC3)n2-c2cccnc2)ccc1-c1ccc(S(C)(=O)=O)cc1`: the Potency is 4.61 µM (active).
For `CC(/C=C/C1=CC2=CC(=O)C(C)(O)C(O)C2=CO1)=C\C(C)CCO` (stereo not given), the max response is -24.3%.
Turning to `C[C@]1(CO)CCC[C@]2(C)C3=C(CCC12)COC3` (stereo not given in full), the max response is -11.9%.
On to `C=C(C(=O)O)C1CC2=C(C)CCCC2(C)C[C@@H]1O` (stereo not given in full), for which the max response was 0.301%.
Consider `CCn1c(=O)c(-c2ccn[nH]2)cc2c(C)nc(N)nc21`, for which the Potency is 2.59 µM (active).
Take `C=C[C@H]1C(O[C@@H]2O[C@H](CO)[C@@H](O)[C@H](O)[C@H]2O)OC=C2C(=O)N3CCc4c([nH]c5ccccc45)[C@H]3C[C@H]21` (stereo not given in full): the max response was 2.83%.
`C[C@@H]1C[C@@H]([C@@H](O)C(C)(C)O)O[C@H]2C[C@@]3(C)C(=C12)C[C@H](O)[C@H]1[C@@]2(C)CCC(=O)C(C)(C)C2CC[C@@]13C` (stereo not given in full): the max response is -11.9%.
On to `C[C@@H]1O[C@@H](O[C@@H]2[C@@H](O[C@@H]3O[C@@H](C)[C@H](O[C@@H]4OC[C@H](O)[C@H](O[C@@H]5OC[C@@H](O)[C@H](O)[C@H]5O)[C@H]4O)[C@@H](O[C@@H]4OC[C@](O)(CO)[C@H]4O)[C@H]3O)[C@H](OC(=O)[C@]34CCC(C)(C)C[C@H]3C3=CCC5[C@@]6(C)C[C@H](O)[C@H](O[C@@H]7O[C@H](CO[C@@H]8OC[C@H](O)[C@H](O)[C@H]8O)[C@@H](O)[C@H](O)[C@H]7O)C(C)(C)C6CC[C@@]5(C)[C@]3(C)C[C@H]4O)OC[C@H]2O)[C@H](O)[C@H](O)[C@H]1O` (stereo not given in full), for which the max response is 0.757%.
Regarding `CC1(C)CCCC2(C)C1C(O)C=C(CO)C2(O)CO` (stereo not given), the max response was -4.77%.
Turning to `CCOc1ccc(S(=O)(=O)n2c(C)nc3ccccc32)cc1`, the max response is -31.1%.
`CC1(C)CC[C@@]2(C(=O)O[C@@H]3O[C@H](CO)[C@@H](O)[C@H](O)[C@H]3O)C(C1)C1=CCC3[C@@]4(C)CC[C@@H](O[C@@H]5O[C@H](C(=O)O)[C@@H](O[C@@H]6OC[C@@H](O)[C@H](O)[C@H]6O)[C@H](O[C@@H]6OC[C@](O)(CO)[C@H]6O)[C@H]5O)C(C)(C)C4CC[C@@]3(C)[C@]1(C)C[C@H]2O` (stereo not given in full): the max response is 4.43%.
Still for that read-out and setting: the figure for `CC/C=C\CC1C(=O)C=CC1(CCCCCCCC(=O)O)OC(C)=O` (stereo not given) is 3.46%; for `COc1cc(/C=C/C(=O)O[C@H]2[C@H](O)[C@@H](CO)O[C@@]2(CO)O[C@H]2O[C@H](CO)[C@@H](O)[C@H](O)[C@H]2O)ccc1O` it is -4.81%.
With `CC(C)(O[C@@H]1O[C@H](CO)[C@@H](O)[C@H](O)[C@H]1O)C(OC(=O)/C=C\c1ccc(O)cc1)C(=O)OCc1ccc(O[C@@H]2O[C@H](CO)[C@@H](O)[C@H](O)[C@H]2O)cc1` (stereo not given in full), the max response is -19.6%.
In the case of `CC1CCC2C(C)(C)[C@@H](O)CC[C@]2(C)C12Cc1c(O)cc3c(c1O2)CN(C(CCC(=O)O)C(=O)O)C3=O` (stereo not given in full), the max response is 3.85%.
Consider `C/C=C/C=C/C(=O)N1CC[C@]23c4ccccc4N[C@H]4N(C)c5cccc6c5[C@@]42CCN([C@H]6C2OC2(C)C)[C@H]13` (stereo not given in full), for which the max response is -7.02%.
With `C/C=C/C=C/[C@@H]1O[C@](O)([C@H](CC)C(=O)NC/C=C/C=C(\C)[C@@H](OC)[C@@H](C)C2OC(/C=C/C=C/C=C(\C)C(=O)c3c(O)cc[nH]c3=O)[C@H](O)[C@@H]2O)[C@H](O)[C@H](O)C1(C)C` (stereo not given in full), the max response is -11.5%.
`CCC(C)C(=O)OC1CC(C)C=C2C=CC(C)C(CCC(O)CC(O)CC(=O)O)C21` (stereo not given): the max response is -2.56%.
`O=C(O)c1cc(-c2c(-c3ccccc3)nn3ccccc23)n[nH]c1=O`: the max response is -37.3%.
Consider `O=C(CN1C(=O)C2(CCCC2)NCC1c1cc(F)cc(F)c1)Nc1ccc2c(c1)CC1(C2)C(=O)Nc2ncccc21` (stereo not given), for which the max response was 1.71%.
